# The list is not random: actives were taken first. Their share in the collection is about 3.9%.
# Anthrax LF prot – inhibitors of Bacillus anthracis lethal factor protease | 360,000 compounds, 0.12% hits | inhibition, % at 10 µM | P15917 | multiplex microsphere protease cleavage assay, LF
# Target sequence (P15917 whole entry, looked up): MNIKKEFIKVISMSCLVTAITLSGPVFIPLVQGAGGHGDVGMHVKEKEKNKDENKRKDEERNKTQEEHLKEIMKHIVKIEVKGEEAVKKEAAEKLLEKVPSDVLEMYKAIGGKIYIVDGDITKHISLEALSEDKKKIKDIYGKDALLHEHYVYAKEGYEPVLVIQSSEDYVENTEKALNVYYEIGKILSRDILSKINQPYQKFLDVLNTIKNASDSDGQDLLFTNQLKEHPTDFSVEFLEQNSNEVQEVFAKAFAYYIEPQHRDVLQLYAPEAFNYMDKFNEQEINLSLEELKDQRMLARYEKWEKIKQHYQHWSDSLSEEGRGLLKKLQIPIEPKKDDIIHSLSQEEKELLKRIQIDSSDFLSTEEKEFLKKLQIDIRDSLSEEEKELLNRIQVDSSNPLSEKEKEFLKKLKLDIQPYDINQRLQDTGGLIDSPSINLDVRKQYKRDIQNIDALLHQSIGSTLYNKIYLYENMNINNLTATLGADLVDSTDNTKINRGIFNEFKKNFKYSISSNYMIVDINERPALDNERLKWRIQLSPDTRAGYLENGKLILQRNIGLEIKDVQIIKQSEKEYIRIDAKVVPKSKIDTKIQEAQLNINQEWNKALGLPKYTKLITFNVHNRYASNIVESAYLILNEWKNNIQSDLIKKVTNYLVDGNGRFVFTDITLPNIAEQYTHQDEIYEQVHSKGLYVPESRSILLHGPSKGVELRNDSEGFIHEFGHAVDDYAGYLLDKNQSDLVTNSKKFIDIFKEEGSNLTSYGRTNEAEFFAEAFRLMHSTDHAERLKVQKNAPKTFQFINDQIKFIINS
# BoNT-A LC inh2 – blocks Botulinum neurotoxin A light chain protease; multiplex microsphere protease substrate cleavage, flow cytometry; AID 588499; inhibition, % at 10 µM; 360,000 compounds, 0.17% hits
# Bead autofluor – flagged as autofluorescent in microsphere protease counterscreen | compound autofluorescence counterscreen, microsphere flow cytometry; hits give high values | fluorescence intensity (test concentration not listed) | 360,000 compounds, 3.1% hits; in the data active = fluorescence intensity above about 16000; inconclusive = no clear call, values can overlap the other calls
# DUSP3 inh – DUSP3 (human) phosphatase inhibition. 290,000 compounds, 0.52% hits. inhibition, % at 13.3 µM. P51452. AID 1654. recombinant VHR phosphatase, pNPP absorbance; in the data active = inhibition above about 50%
# SARS 3CLpro inh – SARS-CoV 3CLpro protease inhibition. P0C6X7. recombinant SARS-CoV 3CLpro, quenched FRET peptide cleavage. inhibition, % at 6 µM. 290,000 compounds, 0.14% hits. AID 1706; in the data active = inhibition above about 12%
# BoNT F protease – inhibitors of Botulinum neurotoxin F light chain protease; Multiplex microsphere protease cleavage assay, flow cytometry; inhibition, % at 10 µM; 360,000 compounds, 0.22% hits; in the data active = inhibition above about 35%, passing the limit was not always enough; inconclusive = no clear call, values can overlap the other calls
# Numbers stand for hits; i = inactive; ? = inconclusive; nt = no result given. Cut-off read from the data, not from the text of the source, unless noted: active = inhibition above about 30%; inconclusive = no clear call, values can overlap the other calls; inactive = below that.
SMILES,Anthrax LF prot,BoNT-A LC inh2,Bead autofluor,DUSP3 inh,SARS 3CLpro inh,BoNT F protease
COc1ccc(OC)c(NC(=O)COc2cc(O)c3c(c2)OC(C)(C)CC3=O)c1,i,i,i,nt,nt,i
COc1cc(OC)c(C2=NOC(C(=O)NCCc3ccccc3)C2)cc1Cl (stereo not given),i,i,23621,i,i,i
Cc1ccc(SCCCCN2C(=O)NC(C)(C)C2=O)cc1,i,i,i,i,i,i
O=C(CN(C1CCCCC1)C1CCCCC1)N1CCc2ccccc2C1,i,i,i,i,i,i
COc1ccccc1N(CC(=O)Nc1ccccc1C)S(C)(=O)=O,i,i,i,i,i,i
COc1ccc(NC(=O)CN(C2CCCCC2)S(C)(=O)=O)cc1Cl,i,i,21935,i,i,i
O=C(O)CC(C(=O)NC1CCCCC1)C1CCCO1 (stereo not given),i,i,22137,i,i,i
Cc1ccc2nc(NC(=O)Cc3cccs3)sc2c1,i,i,21273,i,i,i
COc1ccccc1C(=O)Nc1nc(-c2ccc(S(=O)(=O)N3CCOCC3)cc2)cs1,i,i,i,i,i,i
O=C1NC[C@H](CCCCN2CCN(CC3CCCCC3)C(=O)C2=O)N(CCc2ccccc2)C1=O,i,i,i,nt,nt,i
NC(=O)CSc1nnnn1-c1ccc(OC(F)(F)F)cc1,i,?,23160,i,i,i
O=C(CCNC(=O)c1ccccc1Cl)Nc1cccc(S(=O)(=O)N2CCCC2)c1,i,i,i,nt,nt,i
Nc1ccc2c(c1)oc1ccccc12,i,i,22331,i,i,i
CC(=O)Nc1ccc(S(=O)(=O)N(c2cccnc2)S(=O)(=O)c2ccc(NC(C)=O)cc2)cc1,i,i,23675,i,i,i
O=C1C(c2ccc(F)cc2)N(CC2COc3ccccc3O2)C(=O)CN1C1CCCCC1 (stereo not given),i,i,i,i,i,i
CC1=C(C(=O)OC2CCC(C)CC2)C(c2ccc(O)c([N+](=O)[O-])c2)NC(=O)N1 (stereo not given),i,i,i,i,i,i
c1ccc(-n2ncc3c(NCc4ccccn4)ncnc32)cc1,i,i,24065,i,i,i
Cc1ccccc1OCCCN1CCCC1,i,?,17560,i,i,i
CC(C)N(Cc1ccccc1)C(=S)NC(=O)C1(C)CC1(Cl)Cl (stereo not given),i,i,i,i,i,i
O=C(c1ccco1)n1c(=S)nc2ccccn21,i,i,22668,i,i,i
O=C(O)CCCNS(=O)(=O)c1ccccc1,i,i,i,i,i,i
O=c1cc(-c2ccccc2)nc(SCc2ccc(F)cc2)[nH]1,i,i,i,i,i,i
O=C(NCC(=O)N(c1ccc(F)cc1)C(C(=O)NC1CCCCC1)c1ccncc1)c1ccco1 (stereo not given),i,i,i,i,i,i
CCOC(=O)NC(Nc1sc2c(c1C(N)=O)CCCC2)(C(=O)OCC)C(F)(F)F (stereo not given),i,?,20183,i,i,i
Cc1ccc(-c2csc(NC(=O)CSc3nc(C)cc(=O)[nH]3)n2)cc1,nt,nt,nt,i,i,nt
SMILES,Anthrax LF prot,BoNT-A LC inh2,Bead autofluor,DUSP3 inh,SARS 3CLpro inh,BoNT F protease
COc1ccc2c(c1)CC1(CN2C)C(=O)NC(=O)N(c2ccc(F)cc2)C1=O (stereo not given),i,i,22766,i,i,i
Cc1ccc(N2CC(C(=O)Nc3nccs3)CC2=O)cc1Cl (stereo not given),i,i,23923,i,i,i
CC1(c2ccccc2)CC(c2ccccc2)=C(C#N)C(=O)N1 (stereo not given),i,i,i,nt,nt,i
Cn1cnnc1SC1CCCCC1NS(=O)(=O)c1ccccc1 (stereo not given),i,i,23278,i,i,i
O=C(O)CC(CC(=O)Nc1nncs1)c1ccccc1 (stereo not given),i,i,i,i,i,i
C=CCNC(=S)NNC(=O)COc1cccc(Cl)c1,i,?,i,i,i,i
CC(=O)Nc1ccc(S(=O)(=O)Oc2cccc(/C=N/N=C3/NC(=O)C(CC(=O)O)S3)c2)cc1 (stereo not given),i,i,i,i,i,i
Cc1noc(C)c1COC(=O)c1ccccc1NC(=O)c1ccco1,i,i,i,i,i,i
CCc1nnc(NC(=O)CCC(=O)N2CCC(Cc3ccccc3)CC2)s1,i,i,i,i,i,i
O=C(CN1CCN(c2ccc(O)cc2)CC1)Nc1cc(S(=O)(=O)N2CCCC2)ccc1Cl,i,i,i,i,i,i
O=C(NCc1ccccc1)C1C2C=CC3(CN(Cc4cccnc4)C(=O)C13)O2 (stereo not given),i,i,19359,i,i,i
O=[N+]([O-])c1ccc(N2CCN(S(=O)(=O)c3ccc(Cl)cc3)CC2)cc1NCC1CCCO1 (stereo not given),i,i,16643,i,i,i
COc1ccc(N(CC(=O)Nc2ccc(S(=O)(=O)N3CCCC3)cc2)S(C)(=O)=O)cc1OC,i,i,i,i,i,i
Cn1nc(C(=O)NC2CCCc3ccccc32)ccc1=O (stereo not given),i,i,i,i,i,i
CCOC(=O)Cn1nc(C)n(-c2ccccc2)c1=O,i,i,22724,i,i,i
CN(Cc1ccccc1)C(=O)c1cnc2n(c1=O)CCS2,i,?,19652,i,i,i
Cn1nc(C(=O)NC2CCCCCC2)ccc1=O,i,?,22596,i,i,i
Cc1ccc(N(Cc2cc3ccccc3[nH]c2=O)S(C)(=O)=O)cc1,i,i,i,i,i,i
CN(CC(=O)Nc1ccc(Cl)c(Cl)c1)C1CCCCC1,i,i,i,i,i,i
COc1ccc2nc(NC(=O)CSc3nc(SC)ns3)sc2c1,i,i,i,i,i,i
COc1ccc(N2C(=O)CC(Nc3ccc(C)cc3)C2=O)cc1 (stereo not given),i,?,21164,i,i,i
CCOC(=O)C(C)Sc1cc(CS(=O)(=O)c2ccccc2)nc(-c2ccccc2)n1 (stereo not given),i,?,20917,i,i,i
FC(F)(F)c1cc(C(F)(F)F)n2nc(-c3sccc3-n3cccc3)cc2n1,i,i,22337,i,i,i
O=C(COc1ccccc1Br)NCc1ccco1,i,i,16469,i,i,i
COc1cccc(-c2nn3c(-c4ccccn4)nnc3s2)c1,i,?,19346,i,i,i
COc1ccc(S[C@@H](CCN2CC[C@H](O)CCC2=O)c2ccccc2)cc1,i,i,i,nt,nt,i
Nc1nc(SCc2ccc(F)cc2)ns1,i,i,i,i,i,i
Cc1nc(N2CCN(c3ccccc3)CC2)nc2c1C(=O)CCC2,i,i,22851,i,i,i
Cc1ccc(N2C(=O)c3sc4nnc(C)c(=O)n4c3C2=O)cc1,i,?,i,i,i,i

# Bioassay records from PubChem.
